Common to all, as to experiment: NCI-60 one-dose screen, 48 h (100 = growth as untreated, 0 = no growth, -100 = all killed)
What all share (settings): 10 µM unless noted

Experiment [1] concerns HCT-15 colon.
Experiment [2] has as its system HT29 colon.
For experiment [3], the system named is SNB-75 CNS.
Experiment [4] has as its system SNB-19 CNS.
In experiment [5] the test system is U251 CNS.
In experiment [6] the test system is PC-3 prostate.
The subject of experiment [7] is SK-MEL-5 melanoma.
In experiment [8] the test system is UACC-62 melanoma.
Experiment [9] deals with LOX IMVI melanoma.
Experiment [10] has as its system SK-MEL-28 melanoma.
The test system of experiment [11] is SK-MEL-2 melanoma.
Experiment [12] deals with EKVX NSCLC.
The subject of experiment [13] is SN12C renal.
For experiment [14], the system named is UO-31 renal.
The test system of experiment [15] is TK-10 renal.
In experiment [16] the test system is ACHN renal.
The subject of experiment [17] is CAKI-1 renal.
The subject of experiment [18] is CCRF-CEM leukemia.
Experiment [19] relates to MOLT-4 leukemia.

Each structure is given as a SMILES string. Compounds without any hit were thinned out: in the full panel of roughly 83,000, 20% have a hit.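 How to read the values: 0–100, growth inhibition (40 = 60% inhibited); 0, no net growth; -100 to 0, cell death (-40 = 40% of starting cells died; -100 = all dead).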 A number with no mark means an inactive call. The source made the active and inactive calls. The calls were made as follows: active = growth percent below 10; inactive = the rest.

Regarding `Cc1nn(-c2ccccc2)c(N2CCOCC2)c1/C=N/N=c1\sc2ccccc2n1C`, the growth is 39.1% in experiment [1]; 66.5% in experiment [2]; 99.2% in experiment [3]; 87.3% in experiment [4]; 55.2% in experiment [5]; 49% in [6]. Moreover, the growth in experiment [7] was 38.5%; in experiment [8], 71.1%; in experiment [9], 57.9%; in experiment [10], 75.9%; in [11] it was 105%; in experiment [12], 82.2%. The growth in [13] was 81.7%; in experiment [14] it was 65.2%; in experiment [15] it was 129%; in experiment [16], 82.4%; in [17] it was 67.3%; in experiment [18] it was 67.3%. For the same compound, the growth in experiment [19] was 58.6%.
As to `O=C1c2ccccc2-c2c1c1c(NCCCO)nc3ccccc3c1n2Cc1ccccc1`, the growth in experiment [1] is 66%; in experiment [2], 5.61% (active); in [3] it was -1.82% (active); in experiment [4] it was 16.7%; in experiment [5], 7.89% (active); in [6] it was 33.8%. Besides, the growth in experiment [7] is -82.6% (active); in [8], 17.5%; in experiment [9] it was 2.25% (active); in [10], -3.55% (active); in experiment [11], 48.5%; in [12], 17.8%. Besides, the growth in [13] was 18.6%; in experiment [14] it was -40.9% (active); in [15], -20.2% (active); in experiment [16] it was 50.1%; in experiment [17], 33.9%; in experiment [18], 36%. For the same compound, in experiment [19], the growth was 16.9%.
Regarding `CNC(=O)Nc1ccc(-c2nc(N3CCOCC3)nc3c2cnn3C2CCOCC2)cc1`, the growth in experiment [1] is 8.73% (active); in experiment [2], 6.44% (active); in experiment [3] it was -37.9% (active); in [4] it was 7.91% (active); in experiment [5], 4.14% (active); in experiment [6], 6.22% (active). The growth in [7] is -47.7% (active); in experiment [8], -39.6% (active); in [9], 4.58% (active); in experiment [10], -14.1% (active); in experiment [11] it was -23.8% (active); in experiment [12], -24.3% (active). Moreover, the growth in [13] was 7.06% (active); in experiment [14], -23.5% (active); in [15], -38% (active); in experiment [16], 4.27% (active); in [17], -19.3% (active); in [18], 23.8%. In experiment [19], the growth was 11.9%.
Regarding `N#Cc1c(NC(=O)c2cccc(Br)c2)sc2c1CCCC2`, the growth in [1] was 45.8%; in [2], 59.5%; in [3] it was 84.4%; in [4], 81.1%; in [5], 88.2%; in [6] it was 90.9%. Besides, the growth in experiment [7] was 89.8%; in experiment [8] it was 71.7%; in [9], 80%; in experiment [10], 86.3%; in experiment [11], 91.9%; in [12], 92.3%. Besides, the growth in experiment [13] was 83.9%; in experiment [14], 82.3%; in experiment [15] it was 79.2%; in experiment [16], 75.6%; in experiment [17], 73%; in experiment [18], 63.5%. Besides, the growth in experiment [19] was 52.3%.
Consider `O=C(CSc1nc2sc3c(c2c(=O)n1Cc1ccccc1)CCCC3)N1CCN(c2ccccc2)CC1`, for which the growth in experiment [1] is 94.8%; in [2] it was 90.2%; in experiment [3], 79.4%; in experiment [4], 110%; in experiment [5], 90.8%; in experiment [6] it was 83.2%. In addition, the growth in experiment [7] is 98.5%; in experiment [8] it was 96%; in [9] it was 97%; in experiment [10], 106%; in experiment [11], 106%; in experiment [12] it was 99.6%. The growth in experiment [13] is 110%; in experiment [14], 76.8%; in [15], 104%; in experiment [16], 104%; in experiment [17], 92.9%; in experiment [18], 97.7%. Moreover, the growth in experiment [19] is 92.8%.
Turning to `CC(=O)c1cccc(NS(=O)(=O)c2cccc(C(=O)Nc3ccc(Br)cc3)c2)c1`, the growth in experiment [1] was 62.8% [25 µM]; in experiment [2], 78.4% [25 µM]; in experiment [3], 70.5% [25 µM]; in [4] it was 53.9% [25 µM]; in experiment [5], 62.7% [25 µM]; in experiment [6], 48.8% [25 µM]. The growth in experiment [7] was -13.7% [25 µM] (active); in experiment [8], 38.9% [25 µM]; in [9], 50.5% [25 µM]; in [10], 71.3% [25 µM]; in [11] it was 50.6% [25 µM]; in experiment [12], 27.1% [25 µM]. Besides, the growth in experiment [13] is 58% [25 µM]; in experiment [14] it was 41% [25 µM]; in [15] it was 80.7% [25 µM]; in [16] it was 61.5% [25 µM]; in experiment [17], 39.6% [25 µM]; in [18], 47.7% [25 µM]. In addition, the growth in experiment [19] was 38.7% [25 µM].
For the compound `O=C(Nc1ccc2cc3ccc(NC(=O)NC4CCCCC4)cc3nc2c1)NC1CCCCC1`, the growth in [1] was 111%; in experiment [2], 82.7%; in experiment [3] it was 58.6%; in experiment [4], 78.9%; in experiment [5] it was 56.2%; in experiment [6] it was 83.7%. Also, the growth is 107% in experiment [7]; 87.8% in experiment [8]; 63% in [9]; 79% in [10]; 97.3% in [11]; 95.1% in [12]. The growth in [13] was 88.2%; in experiment [14], 89.1%; in experiment [15], 100%; in experiment [16], 100%; in experiment [17], 93.3%; in [18] it was 25.1%. Moreover, in experiment [19], the growth was 9.49% (active).
As for `COc1ccc(/C(=C\c2ccccc2)C(=O)O)cc1OC`, the growth in experiment [1] is 102%; in experiment [2], 103%; in experiment [3] it was 81.6%; in experiment [4], 95.7%; in [5], 99.6%; in [6], 96.9%. Moreover, the growth in experiment [7] is 93%; in experiment [8], 93%; in experiment [9], 95.3%; in experiment [10], 106%; in experiment [11] it was 98.3%; in experiment [12], 101%. Besides, the growth in experiment [13] is 98.4%; in [14] it was 88.9%; in experiment [15] it was 104%; in experiment [16], 94.8%; in experiment [17], 97.4%; in [18], 117%. Further, the growth in experiment [19] is 108%.

(Values after PubChem BioAssay (NCI).)
